# Data: PubChem BioAssay (NCATS)
# Results filed as inconclusive are left out. Entries that show only a call come without a potency. Activity calls are given as the source filed them. Unless noted, calls come from the whole dose curve; as a rule, active = well fitted curve in the direction sought with a large enough effect; inconclusive = small, poorly fitted or top-dose-only effect, or another doubt; inactive = no such curve, though single readings can be large; an effect the other way counts as inactive or inconclusive. Where a SMILES comes first, the peptide text is derived from it.
# How the values were obtained:
# [1] = target: Ubiquitin carboxyl-terminal hydrolase 1 (Homo sapiens) (UniProt O94782); assay: Inhibitors of USP1/UAF1: Pilot qHTS (AID 504865); conditions: purified USP1/UAF1, Ub-rhodamine cleavage fluorescence; series mostly up to 114 µM;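 note: rhodamine fluorescence freed from ubiquitin-rhodamine substrate followed over time; top concentration of the series differs between compounds; nearly all actives have a fitted effect of over 35% in size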
# Ubiquitin carboxyl-terminal hydrolase 1 (Homo sapiens), sequence (O94782 whole entry, looked up): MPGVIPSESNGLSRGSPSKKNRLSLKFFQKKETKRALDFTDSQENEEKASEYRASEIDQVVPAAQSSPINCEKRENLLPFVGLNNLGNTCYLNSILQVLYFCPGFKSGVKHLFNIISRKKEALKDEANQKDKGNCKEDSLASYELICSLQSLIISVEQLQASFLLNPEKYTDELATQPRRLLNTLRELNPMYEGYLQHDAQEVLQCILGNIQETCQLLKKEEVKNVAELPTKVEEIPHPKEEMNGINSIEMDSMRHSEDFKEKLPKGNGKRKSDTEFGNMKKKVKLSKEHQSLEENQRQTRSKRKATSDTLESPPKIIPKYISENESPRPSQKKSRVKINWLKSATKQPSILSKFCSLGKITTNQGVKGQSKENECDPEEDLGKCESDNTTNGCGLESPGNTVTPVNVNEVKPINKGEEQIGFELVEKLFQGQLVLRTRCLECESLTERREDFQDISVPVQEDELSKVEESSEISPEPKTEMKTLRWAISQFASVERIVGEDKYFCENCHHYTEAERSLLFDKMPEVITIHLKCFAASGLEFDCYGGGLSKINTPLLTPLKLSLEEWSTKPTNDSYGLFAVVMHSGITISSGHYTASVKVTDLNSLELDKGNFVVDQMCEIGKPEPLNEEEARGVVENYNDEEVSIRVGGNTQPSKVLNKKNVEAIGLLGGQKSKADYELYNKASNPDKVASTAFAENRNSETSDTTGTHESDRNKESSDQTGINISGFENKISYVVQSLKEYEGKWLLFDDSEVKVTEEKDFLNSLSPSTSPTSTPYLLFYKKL
# Summary of the method: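 USP1/UAF1 complex (1nM) preincubated with compound 15 min at room temperature, then Ub-Rho substrate (150nM final) added. Fluorescence read kinetically at 480/540 nm, 6 reads every 60 seconds. Buffer: 50mM HEPES pH 7.8, 0.5mM EDTA, 0.1 mg/ml BSA, 1mM TCEP, 0.01% Tween-20.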
# [2] = target: DNA dC->dU-editing enzyme APOBEC-3G (Homo sapiens) (UniProt Q9HC16); assay: qHTS for inhibitors of Vif-A3G interactions: Validation (AID 588379); conditions: Vif-A3G protein interaction assay; series mostly up to 46.1 µM
# DNA dC->dU-editing enzyme APOBEC-3G (Homo sapiens), sequence (Q9HC16 whole entry, looked up): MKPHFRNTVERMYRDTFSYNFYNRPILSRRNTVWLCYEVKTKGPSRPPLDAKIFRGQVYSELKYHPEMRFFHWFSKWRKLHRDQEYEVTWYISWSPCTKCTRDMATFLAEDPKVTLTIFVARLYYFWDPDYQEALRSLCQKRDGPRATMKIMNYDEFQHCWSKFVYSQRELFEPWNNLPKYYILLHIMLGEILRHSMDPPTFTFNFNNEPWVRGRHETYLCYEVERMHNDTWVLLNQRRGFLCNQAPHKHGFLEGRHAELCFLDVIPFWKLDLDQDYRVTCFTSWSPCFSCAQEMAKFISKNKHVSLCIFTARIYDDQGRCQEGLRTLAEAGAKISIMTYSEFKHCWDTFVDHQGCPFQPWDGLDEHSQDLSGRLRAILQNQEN
# Summary of the method: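 Yellow fluorescence (Ex 488, Em 500-530) of Vif-coexpressing HeLa A3G-eYFP cells, scanned by Acumen cytometer, reports blocked A3G degradation. Cells plated at 700/well overnight at 37 deg C before compound addition, then a further overnight compound incubation at 37 deg C.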
# [3] = target: Estrogen receptor (Homo sapiens) (UniProt P03372); assay: qHTS assay for small molecule agonists of estrogen receptor alpha signaling (AID 588514; calls by dose curve; note: nearly all actives have a fitted effect of over 70% in size); conditions: ER-alpha-UAS-bla HEK293, beta-lactamase ratio, 18 h; series mostly up to 76.8 µM
# Estrogen receptor (Homo sapiens), sequence (P03372 whole entry, looked up): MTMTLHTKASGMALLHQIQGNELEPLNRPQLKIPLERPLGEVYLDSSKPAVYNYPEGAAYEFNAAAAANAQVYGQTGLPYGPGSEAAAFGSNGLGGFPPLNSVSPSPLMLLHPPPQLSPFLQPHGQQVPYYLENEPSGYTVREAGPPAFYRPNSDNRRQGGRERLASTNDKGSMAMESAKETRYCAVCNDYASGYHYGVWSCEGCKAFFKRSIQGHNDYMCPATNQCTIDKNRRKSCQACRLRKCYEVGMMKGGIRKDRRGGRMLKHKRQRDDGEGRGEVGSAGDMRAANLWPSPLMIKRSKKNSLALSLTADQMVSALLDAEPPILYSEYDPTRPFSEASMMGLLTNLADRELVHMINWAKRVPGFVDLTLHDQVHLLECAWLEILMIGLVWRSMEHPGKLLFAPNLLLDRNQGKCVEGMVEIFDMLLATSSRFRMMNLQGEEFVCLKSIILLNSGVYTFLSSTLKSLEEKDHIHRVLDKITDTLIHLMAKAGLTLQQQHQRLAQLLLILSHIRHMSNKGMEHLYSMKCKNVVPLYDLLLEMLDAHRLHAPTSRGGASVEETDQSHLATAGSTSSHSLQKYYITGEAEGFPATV
# Summary of the method: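 EC50 and efficacy came from Hill fits of beta-lactamase reporter signal (CCF4 dye, 2 h at room temperature) scaled between DMSO and 20 nM 17-beta-estradiol. Agonist mode: HEK293 ER-alpha-UAS-bla cells in charcoal/dextran-stripped serum medium, 18 h compound exposure at 37 C.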
# [4] = target: Peroxisome proliferator-activated receptor gamma (Homo sapiens) (UniProt P37231); assay: qHTS assay for small molecule agonists of peroxisome proliferator-activated receptor gamma signaling (AID 588536; active = well fitted curve in the direction sought with a large enough effect in the signal ratio, with a control signal flat, not every such curve was filed as active; the % refers to the signal ratio); conditions: HEK293 PPARg-UAS-bla, beta-lactamase ratio, 16 h; series mostly up to 76.7 µM
# Peroxisome proliferator-activated receptor gamma (Homo sapiens), sequence (P37231 whole entry, looked up): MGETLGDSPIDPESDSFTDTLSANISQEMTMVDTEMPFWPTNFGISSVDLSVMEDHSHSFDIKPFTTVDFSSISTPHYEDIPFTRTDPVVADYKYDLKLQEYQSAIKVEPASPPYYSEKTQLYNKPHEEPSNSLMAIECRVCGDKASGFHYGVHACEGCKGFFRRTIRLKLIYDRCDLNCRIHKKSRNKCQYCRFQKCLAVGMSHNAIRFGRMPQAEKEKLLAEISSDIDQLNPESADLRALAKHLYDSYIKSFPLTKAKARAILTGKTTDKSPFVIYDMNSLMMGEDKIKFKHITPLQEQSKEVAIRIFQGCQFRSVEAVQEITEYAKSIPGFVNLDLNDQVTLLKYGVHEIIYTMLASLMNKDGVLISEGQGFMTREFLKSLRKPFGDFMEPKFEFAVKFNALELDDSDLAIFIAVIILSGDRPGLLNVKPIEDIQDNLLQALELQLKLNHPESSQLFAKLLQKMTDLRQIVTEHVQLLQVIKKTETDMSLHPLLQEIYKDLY
# Summary of the method: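 Beta-lactamase reporter read-out: CCF4 fluorescence (ex 405, em 460/530 nm) after 2 h at RT. HEK293 GeneBLAzer cells were treated for 16 h at 37 C. Hill fits gave EC50 and efficacy versus 2 uM rosiglitazone (100%) and DMSO (0%).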
# [5] = target: Peroxisome proliferator-activated receptor gamma (Homo sapiens) (UniProt P37231); assay: qHTS assay for small molecule antagonists of peroxisome proliferator-activated receptor gamma signaling (AID 588537; active = well fitted inhibition curve with a large enough effect in the signal ratio, with a control signal flat, not every such curve was filed as active; the % refers to the signal ratio; note: potency is the fitted concentration of half-maximal effect); conditions: HEK293 PPARg-UAS-bla, beta-lactamase ratio, antagonist mode; series mostly up to 76.8 µM
# Summary of the method: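 Antagonist-mode β-lactamase reporter screen run as a titration series. HEK293 PPARγ-UAS-bla cells are stimulated with rosiglitazone (50 nM final) for 16 h, then CCF4 is read at 460/530 nm. Data are scaled between DMSO and rosiglitazone and fitted to the Hill equation.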
# [6] = target: Androgen receptor (Homo sapiens) (UniProt P10275); assay: qHTS assay for small molecule agonists of androgen receptor signaling (AID 588515; active = well fitted curve in the direction sought with a large enough effect in the signal ratio, with a control signal flat; the % refers to the signal ratio); conditions: AR-UAS-bla HEK293, beta-lactamase ratio, agonist 16 h; stronger effect = higher value
# Androgen receptor (Homo sapiens), sequence (P10275 whole entry, looked up): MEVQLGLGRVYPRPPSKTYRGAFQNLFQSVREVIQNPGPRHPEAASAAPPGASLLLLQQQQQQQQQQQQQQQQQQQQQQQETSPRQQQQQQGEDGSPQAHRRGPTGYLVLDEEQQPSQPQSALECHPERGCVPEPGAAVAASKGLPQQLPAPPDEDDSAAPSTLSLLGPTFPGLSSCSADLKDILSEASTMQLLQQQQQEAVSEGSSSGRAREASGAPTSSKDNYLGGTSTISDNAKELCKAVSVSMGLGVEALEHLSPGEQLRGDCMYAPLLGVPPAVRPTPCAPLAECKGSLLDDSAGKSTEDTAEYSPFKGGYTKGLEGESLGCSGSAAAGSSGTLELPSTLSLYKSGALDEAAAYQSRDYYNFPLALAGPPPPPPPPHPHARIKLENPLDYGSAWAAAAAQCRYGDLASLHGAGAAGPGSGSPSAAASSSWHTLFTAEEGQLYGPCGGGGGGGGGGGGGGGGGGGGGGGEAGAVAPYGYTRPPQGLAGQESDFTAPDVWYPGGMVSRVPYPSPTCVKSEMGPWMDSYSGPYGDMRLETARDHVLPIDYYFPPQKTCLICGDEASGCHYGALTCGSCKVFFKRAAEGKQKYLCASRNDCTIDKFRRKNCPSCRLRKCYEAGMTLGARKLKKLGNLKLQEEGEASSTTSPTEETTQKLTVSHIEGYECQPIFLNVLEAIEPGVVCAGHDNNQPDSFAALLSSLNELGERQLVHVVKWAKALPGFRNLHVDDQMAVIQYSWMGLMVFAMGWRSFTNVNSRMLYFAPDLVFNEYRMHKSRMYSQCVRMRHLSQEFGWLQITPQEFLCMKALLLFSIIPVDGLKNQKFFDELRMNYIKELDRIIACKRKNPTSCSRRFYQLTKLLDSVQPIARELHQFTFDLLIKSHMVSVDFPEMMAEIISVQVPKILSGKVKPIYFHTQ
# Summary of the method: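 Stimulation of an AR-responsive β-lactamase reporter in GripTite HEK293 cells was measured after 16 h compound exposure at 37 °C, via CCF4 fluorescence after 2 h RT. EC50 from Hill fits, normalized to R1881 at 30 nM.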
# [7] = qHTS assay to identify small molecules that stimulate interleukin-8 (IL-8) secretion (AID 651758; active = well fitted activation curve with a large enough effect in the signal ratio; the % refers to the signal ratio; note: potency is the fitted concentration of half-maximal effect); conditions: HTRF ratio (665/615); series mostly up to 92.2 µM
# Summary of the method: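 Secreted IL-8 measured homogeneously by TR-FRET (two labelled anti-IL-8 antibodies, 1-3 h at room temperature) after a 16 h, 37 C compound treatment of THP-1 cells at 2000 cells/well.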
# [8] = target: Muscarinic acetylcholine receptor M1 (Rattus norvegicus) (UniProt P08482); assay: qHTS Assay for Antagonists of Acetylcholine Muscarinic M1 Receptor: Measurement of IP-One Response (AID 944); conditions: CHO-M1 cells, IP-One HTRF, antagonist mode; series mostly up to 46.1 µM; note: nearly all actives have a fitted effect of over 75% in size
# Muscarinic acetylcholine receptor M1 (Rattus norvegicus), sequence (P08482 whole entry, looked up): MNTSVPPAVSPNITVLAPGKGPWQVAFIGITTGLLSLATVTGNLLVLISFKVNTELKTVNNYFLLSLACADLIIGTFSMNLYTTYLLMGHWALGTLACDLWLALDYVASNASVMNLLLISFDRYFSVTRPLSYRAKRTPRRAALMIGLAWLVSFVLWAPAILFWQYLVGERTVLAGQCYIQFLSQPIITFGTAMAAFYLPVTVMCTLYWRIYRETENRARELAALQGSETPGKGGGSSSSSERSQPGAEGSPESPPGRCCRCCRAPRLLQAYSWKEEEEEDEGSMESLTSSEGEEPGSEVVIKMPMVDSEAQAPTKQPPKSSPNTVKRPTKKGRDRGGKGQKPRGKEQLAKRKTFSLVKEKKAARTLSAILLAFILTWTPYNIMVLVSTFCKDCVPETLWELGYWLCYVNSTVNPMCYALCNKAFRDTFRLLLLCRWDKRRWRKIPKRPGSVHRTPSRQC
# Summary of the method: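 IP1 accumulation measured via TR-FRET between d2-IP1 and Eu-cryptate anti-IP1 antibody after carbachol (200 nM, EC80) stimulation for 30 min; rat M1-transfected CHO cells received compound 10 min before agonist.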
# [9] = target: Alpha-galactosidase (Coffea arabica) (UniProt Q42656); assay: Counterscreen for Glucocerebrosidase Inhibitors: qHTS Assay for Coffee Bean alpha-Galactosidase at pH 4.5 (AID 957); conditions: purified coffee bean alpha-galactosidase, fluorogenic substrate; series mostly up to 76.9 µM
# Alpha-galactosidase (Coffea arabica), sequence (Q42656 whole entry, looked up): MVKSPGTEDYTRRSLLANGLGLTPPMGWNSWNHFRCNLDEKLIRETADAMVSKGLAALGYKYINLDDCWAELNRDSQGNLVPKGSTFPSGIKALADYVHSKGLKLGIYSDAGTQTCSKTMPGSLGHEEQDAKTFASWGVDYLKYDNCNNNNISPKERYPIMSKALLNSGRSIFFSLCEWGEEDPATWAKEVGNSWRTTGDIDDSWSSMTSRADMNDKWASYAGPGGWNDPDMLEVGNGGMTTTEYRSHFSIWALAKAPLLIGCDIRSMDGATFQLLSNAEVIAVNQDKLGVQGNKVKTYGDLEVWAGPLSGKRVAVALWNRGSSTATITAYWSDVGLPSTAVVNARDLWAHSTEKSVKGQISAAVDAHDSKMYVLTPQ
# Summary of the method: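 Fluorogenic qHTS at pH 4.5 (citrate buffer with Tween-20): 2 nM enzyme, 80 uM 4-MU-alpha-galactoside substrate, compound titrated 0.7 nM to 77 uM, 20 min room temperature. Glycine/NaOH stop; 4-MU read Ex 365/Em 440; Hill-equation AC50 against no-enzyme and enzyme controls.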
# [10] = target: Alpha-galactosidase (Coffea arabica) (UniProt Q42656); assay: Counterscreen for Glucocerebrosidase Inhibitors: qHTS Assay for Coffee Bean alpha-Galactosidase at pH 5.9 (AID 998); conditions: coffee bean alpha-galactosidase enzyme assay; series mostly up to 76.9 µM
# Summary of the method: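 Fluorogenic 4-MU substrate hydrolysis, 80 uM substrate and 2 nM coffee bean alpha-galactosidase, pH 5.9 citrate buffer, 20 min at room temperature, then NaOH/glycine stop. Titration 0.7 nM–77 uM, normalized to no-enzyme and enzyme controls, AC50 via Hill equation.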
# [11] = target: Androgen receptor (Homo sapiens) (UniProt P10275); assay: qHTS assay for small molecule antagonists of androgen receptor signaling (AID 588516; active = well fitted curve in the direction sought with a large enough effect in the signal ratio, with a control signal flat, not every such curve was filed as active; the % refers to the signal ratio); conditions: AR-UAS-bla HEK293, beta-lactamase ratio, antagonist mode, 16 h; series mostly up to 76.8 µM
# Summary of the method: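 AR-UAS-bla-GripTite HEK 293 cells (2000/well, 5 h at 37 C) received compound titrations, then R1881 at 10 nM final; after 16 h at 37 C, CCF4 dye 2 h RT, beta-lactamase fluorescence read; IC50 from Hill fits.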
# [12] = qHTS assay for small molecule antagonists of peroxisome proliferator-activated receptor delta signaling (AID 588535; active = well fitted inhibition curve with a large enough effect in the signal ratio, with a control signal flat, not every such curve was filed as active; the % refers to the signal ratio;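 for max response: cells co-treated with a PPAR-delta agonist as stimulator during compound exposure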); conditions: HEK293T PPARd-UAS-bla, beta-lactamase FRET ratio, 18 h; 460 nm channel
# Summary of the method: (§1)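 Titrations were run on PPAR-delta-UAS-bla HEK293T cells in charcoal/dextran-stripped serum, incubated 18 h at 37 C. CCF4 fluorescence (460/530 nm) after 2 h RT; Hill equation yields IC50 and maximal response.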
# [13] = target: Peroxisome proliferator-activated receptor delta (Homo sapiens) (UniProt Q03181); assay: as above; conditions: HEK293T PPARd-UAS-bla, beta-lactamase FRET ratio, 18 h; series mostly up to 76.7 µM
# Summary of the method: as §1
# [14] = qHTS assay for small molecule agonists of retinoid X receptor alpha signaling (AID 588544; calls by dose curve); conditions: HEK293T RXRa-UAS-bla, beta-lactamase reporter, 18 h; 530 nm emission
# [15] = target: Retinoic acid receptor RXR-alpha (Homo sapiens) (UniProt P19793); assay: as above; conditions: HEK293T RXRa-UAS-bla, beta-lactamase reporter, 18 h; series mostly up to 76.7 µM
# Retinoic acid receptor RXR-alpha (Homo sapiens), sequence (P19793 whole entry, looked up): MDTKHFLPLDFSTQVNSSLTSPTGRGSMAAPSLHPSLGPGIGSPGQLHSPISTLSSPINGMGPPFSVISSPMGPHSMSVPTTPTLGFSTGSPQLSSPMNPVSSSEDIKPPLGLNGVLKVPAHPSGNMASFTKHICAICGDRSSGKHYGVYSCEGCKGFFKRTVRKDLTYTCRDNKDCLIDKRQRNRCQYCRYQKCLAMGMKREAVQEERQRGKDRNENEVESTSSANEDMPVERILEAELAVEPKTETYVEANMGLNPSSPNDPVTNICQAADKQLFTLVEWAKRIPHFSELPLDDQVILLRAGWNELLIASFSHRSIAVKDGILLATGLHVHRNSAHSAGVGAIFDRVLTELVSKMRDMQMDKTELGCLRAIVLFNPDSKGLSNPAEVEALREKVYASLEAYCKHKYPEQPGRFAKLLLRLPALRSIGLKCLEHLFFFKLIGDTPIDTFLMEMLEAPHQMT
# [16] = qHTS Assay for Identification of Small Molecule Agonists for Thrombopoietin (TPO) Signaling Pathway (AID 917); conditions: TPO signaling pathway reporter cells, agonist qHTS; series mostly up to 38.5 µM
# Summary of the method: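 First, Ba/F3 cells with human TPO receptor were held overnight without IL-3. Next, compounds and TPO (26 pM final) were added. After 24 hrs at 37 C, luciferase detection reagent was added and luminescence measured following 10 min at room temperature.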
# [17] = target: Bile acid receptor (Homo sapiens) (UniProt Q96RI1); assay: qHTS assay for small molecule antagonists of farnesoid X receptor signaling (AID 588526; calls by dose curve); conditions: HEK293T FXR-UAS-bla, beta-lactamase ratio, antagonist mode; series mostly up to 76.7 µM
# Bile acid receptor (Homo sapiens), sequence (Q96RI1 whole entry, looked up): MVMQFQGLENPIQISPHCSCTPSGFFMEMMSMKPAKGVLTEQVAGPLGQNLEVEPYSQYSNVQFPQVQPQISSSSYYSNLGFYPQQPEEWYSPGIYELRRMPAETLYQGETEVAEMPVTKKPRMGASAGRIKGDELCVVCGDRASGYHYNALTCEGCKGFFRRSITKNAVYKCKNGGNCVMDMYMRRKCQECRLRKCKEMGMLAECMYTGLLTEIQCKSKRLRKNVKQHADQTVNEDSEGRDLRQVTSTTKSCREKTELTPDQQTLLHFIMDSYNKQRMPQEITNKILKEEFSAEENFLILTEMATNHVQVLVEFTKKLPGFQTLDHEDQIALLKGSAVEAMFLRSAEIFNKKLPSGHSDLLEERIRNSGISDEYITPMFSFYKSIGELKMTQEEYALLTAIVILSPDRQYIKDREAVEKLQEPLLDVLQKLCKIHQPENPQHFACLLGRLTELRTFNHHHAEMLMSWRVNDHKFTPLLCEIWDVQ
# Summary of the method: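 Beta-lactamase reporter antagonist mode: HEK293T FXR-UAS-bla cells, titrated compound, CDCA stimulation, 16 h 37 C, CCF4 dye 2 h RT. Data normalized to CDCA 50 uM and DMSO; Hill-fit IC50.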
# [18] = qHTS Assay for Identification of Small Molecule Antagonists for Thrombopoietin (TPO) Signaling Pathway (AID 918); conditions: TPO-dependent cell signaling reporter, antagonist mode; note: potency is the fitted concentration of half-maximal effect; nearly all actives have a fitted effect of over 60% in size
# Summary of the method: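 Inhibition read as reduced luciferase luminescence after 24 h at 37 C in IL-3-deprived Ba/F3 cells carrying human TPO receptor and GPIIb-promoter reporter, stimulated with 26 pM TPO (final, its EC50) alongside compound.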
# [19] = target: Muscarinic acetylcholine receptor M1 (Rattus norvegicus) (UniProt P08482); assay: qHTS Assay for Antagonists of Acetylcholine Muscarinic M1 Receptor: Kinetic Measurement of Intracellular Calcium Response (AID 943); conditions: M1-expressing cells, kinetic intracellular calcium fluorescence; series mostly up to 35.3 µM; note: nearly all actives have a fitted effect of over 75% in size; note: potency is the fitted concentration of half-maximal effect
# Summary of the method: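 Antagonism measured as reduction of carbachol-evoked (EC80, 100 nM final) calcium flux in rat M1-CHO cells after 10 min compound exposure. Fluo-4 signal read kinetically; ratio of maximal to basal fluorescence.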
# [20] = qHTS Assay for Identification of Small Molecule Agonists for Hypoxia Response Element Signaling Pathway (AID 914; active = well fitted activation curve with a large enough effect in the signal ratio, with a control signal flat, not every such curve was filed as active; the % refers to the signal ratio); conditions: ME-180 (cervical carcinoma) HRE-bla reporter, beta-lactamase ratio, CoCl2, 17 h; activation: stronger effect = higher value
# Summary of the method: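 Positive modulation of EC50 CoCl2-induced hypoxia response element signaling is measured in ME-180 cells with a beta-lactamase reporter. Compounds are titrated, incubation runs 17 hours, and %Activity derives from the blue/green ratio.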
smiles,measurement,setting,value
c1cc2cc(c1)C[n+]1ccc(c3ccccc31)NCc1ccc(cc1)CNc1cc[n+](c3ccccc13)C2,Potency,[1],inactive
same,outcome,[2],inactive
CCCCCCCCn1sccc1=O,Potency,[3],inactive
same,Potency,[4],inactive
N#CSCSC#N,Potency,[5],35.5 µM (active)
COP(=O)(OC)O/C(=C\Cl)c1cc(Cl)c(Cl)cc1Cl,Potency,[3],inactive
same,activation,[6],-13% (inactive)
same,Potency,[7],inactive
Oc1ccc2c3c1O[C@@H]1[C@@H](O)CC[C@]4(O)[C@H](C2)N(CC2CCC2)CC[C@@]314,Potency,[8],inactive
same,outcome,[9],inactive
same,outcome,[10],inactive
O=[N+]([O-])c1ccc(O[C@H]2O[C@@H](CO)[C@@H](O)[C@@H](O)[C@@H]2F)c([N+](=O)[O-])c1,Potency,[8],inactive
same,outcome,[10],inactive
O=[N+]([O-])C(Br)Br,activation,[6],6.33% (inactive)
same,Potency,[11],inactive
same,max response,[12],-33.2%
same,Potency,[13],inactive
same,Potency,[4],inactive
same,Potency,[5],inactive
same,max response,[14],-3.79%
same,Potency,[15],inactive
C[N+]1(C)CCO[C@@](O)(c2ccc(-c3ccc([C@]4(O)C[N+](C)(C)CCO4)cc3)cc2)C1,outcome,[16],inactive
same,outcome,[9],inactive
ClC1=C(Cl)C2(Cl)C3C(Cl)C(Cl)CC3C1(Cl)C2(Cl)Cl (centres undefined),activation,[6],-9.52% (inactive)
same,Potency,[7],42.2 µM (active)
C(=NC1CCCCC1)=NC1CCCCC1,Potency,[3],inactive
same,Potency,[17],inactive
same,Potency,[7],53.1 µM (active)
Oc1cc2c(cc1O)[C@H]1c3ccccc3CN[C@@H]1CC2,Potency,[18],10 µM (active)
same,Potency,[19],inactive
same,Potency,[8],inactive
same,outcome,[9],inactive
same,outcome,[10],inactive
O[C@@H]1CCCC[C@H]1N1CCC(c2ccccc2)CC1,outcome,[16],inactive
same,Potency,[19],14.1 µM (active)
same,Potency,[8],inactive
same,outcome,[9],inactive
same,outcome,[10],inactive
CC(C)C[C@H](NC(=O)[C@@H]1CCCN1C(=O)[C@@H](N)Cc1ccc(O)cc1)C(=O)NCC(N)=O (H-YPLG-NH2),activation,[20],-10.4% (inactive)
C[C@@H]1O[C@@H](O[C@H]2C[C@@H](O)[C@]3(CO)[C@@H]4[C@@H](O)C[C@]5(C)[C@H](C6=CC(=O)OC6)CC[C@@]5(O)[C@H]4CC[C@@]3(O)C2)[C@H](O)[C@H](O)[C@@H]1O,outcome,[16],inactive
same,outcome,[9],inactive
same,outcome,[10],inactive
CCCCCCCCCCCCCC(=O)O[C@H]1[C@@H](C)[C@@]2(O)[C@@H](C=C(CO)C[C@]3(O)C(=O)C(C)=C[C@@H]23)C2C(C)(C)[C@]21OC(C)=O (some centres undefined),Potency,[19],0.02 µM (active)
same,Potency,[8],inactive
same,outcome,[9],inactive
same,outcome,[10],inactive
O=C(CN1CCN(CCO)CC1)Nc1ccc(Cl)cc1C(=O)c1ccccc1,activation,[20],0.98% (inactive)
Oc1cc2c(cc1O)[C@H]1c3ccccc3CN[C@H]1CC2,Potency,[1],inactive
same,outcome,[2],inactive
COC[C@H]1OC(=O)c2coc3c2[C@@]1(C)C1=C(C3=O)[C@H]2CCC(=O)[C@@]2(C)C[C@H]1OC(C)=O,Potency,[19],inactive
same,outcome,[9],inactive
same,outcome,[10],inactive
same,Potency,[1],inactive
same,outcome,[2],inactive
OC(Cc1ccccc1)(c1ccccc1)C1CN2CCC1CC2 (centres undefined),activation,[20],10.8% (inactive)
C[C@]12Cc3cn4c(nc3C=C1CC[C@H]1[C@@H]2CC[C@@]2(C)[C@H]1CC[C@@]2(O)C#N)nc1ccccc14,Potency,[18],10 µM (active)
same,Potency,[19],inactive
same,outcome,[9],inactive
same,outcome,[10],inactive
